Compound activity from PubChem BioAssay.
ssDAF-12 act: activates DAF-12 receptor from parasite S. stercoralis | HEK293 ssDAF-12/GRIP1 lit1-tk-luc reporter, luminescence; % of 3 µM dafachronic acid response | activation, % at 6.8 µM | 370,000 tested, 1% active | AID 652126;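 active means activation above the mean over all tested compounds plus 3 SD, cut at about 0.9% in these data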
AHR activator: activates the human aryl hydrocarbon receptor. AHR-responsive luciferase reporter cells, luminescence. activation, % at 5 µM. 320,000 tested, 2.5% active. AID 2796; in the data active means activation above about 47%
DAX1 inh-1: inhibits human nuclear receptor DAX1; P51843; HEK293 Gal4-DAX1 luciferase reporter, luminescence; inhibition, % at 6.75 µM; 340,000 tested, 0.99% active; AID 504766;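 active means inhibition above the mean over all tested compounds plus 3 SD, cut at about 4.2% in these data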;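 further: inhibition shows as a rise in luminescence from relieved DAX1 repression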
Target sequence (P51843 207-470 limits assumed): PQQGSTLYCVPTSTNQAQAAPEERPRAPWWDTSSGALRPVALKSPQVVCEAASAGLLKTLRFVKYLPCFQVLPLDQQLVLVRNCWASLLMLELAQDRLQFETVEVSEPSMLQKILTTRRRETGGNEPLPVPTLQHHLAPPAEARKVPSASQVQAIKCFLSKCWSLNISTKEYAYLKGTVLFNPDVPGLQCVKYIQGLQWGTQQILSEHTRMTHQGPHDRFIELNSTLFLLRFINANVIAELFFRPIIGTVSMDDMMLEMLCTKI
hcDAF-12 act: activators of H. contortus DAF-12 nuclear receptor. HEK293 hcDAF-12 lit1-tk-luc reporter, luminescence; 0% DMSO, 100% Δ7-dafachronic acid. activation, % at 6.8 µM. 370,000 tested, 1.4% active;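 active means activation above the mean of all tested compounds plus 3 SD, cut at about 5.5% in these data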
DAX1 inh-2: inhibitors of DAX1 repression of SF-1 activated StAR promoter; HEK293T StAR-luciferase reporter, SF-1/DAX-1 repression relief; inhibition, % at 6.8 µM; 370,000 tested, 1.1% active; AID 652010;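 active means inhibition above the mean over all tested compounds plus 3 SD, cut at about 3.6% in these data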;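 further: higher inhibition means more luminescence from relief of DAX-1 repression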
hgDAF12 agonist: hgDAF-12 agonism, primary luciferase screen; activation, % at 6.8 µM; HEK293 GAL4-hgDAF12 UAS-luciferase reporter, agonist luminescence; normalized to butyrate control; 370,000 tested, 1.8% active;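 active means activation above a cutoff set at the mean of all screened compounds plus 3 SD, cut at about 10% in these data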
A number is an active result; 0 = inactive; - = not tested or not shown. Compounds with a hit are over-represented: about 5.7% of the library has one in this group of screens.

SMILES	ssDAF-12 act	AHR activator	DAX1 inh-1	hcDAF-12 act	DAX1 inh-2	hgDAF12 agonist
CC(=O)c1cccc(NC(=O)c2ccccc2-c2ccccc2C(=O)O)c1	0	0	0	0	0	0
Cc1ccc2nc(SCC(=O)c3ccc(O)cc3O)[nH]c2c1	0	0	0	0	0	11.4
Cc1ccc(N(Cc2ccc(C(=O)NN=C3CCN(C)CC3)cc2)S(C)(=O)=O)cc1C	0	0	0	0	0	0
Cc1nn(-c2ccc(Cl)cc2)c2sc(C(=O)N3CCN(c4ccccn4)CC3)cc12	0	77	0	0	0	0
CN(C)c1cccc(C(=O)Nc2nnc(Cc3ccccc3)s2)c1	0	54	0	0	0	0
Cc1ccc(Sc2ccc(NC(=O)c3ccc(S(C)(=O)=O)cc3Cl)cc2)cc1	0	48	0	0	0	0
O=[N+]([O-])c1ccc(C2=Nc3cc(Cl)ccc3OC2)cc1	0	67	0	0	0	0
COc1ccc(OC)c(CCNC(=O)CSc2ccsc2[N+](=O)[O-])c1	0	0	0	0	0	0
CCOc1ccc(C(C(=O)NC2CCCC2)N(CCCO)C(=O)c2ccc(-c3ccccc3)[nH]2)cc1 (stereo not drawn)	0	0	0	0	0	0
CCCCC(=O)Nc1ccc2c(c1)nc(CN1CCN(C(=O)OCC)CC1)n2C	0	0	0	0	0	0
Cc1ccc(C(=O)N/N=C\c2cc3c(cc2Br)OCO3)s1	0	47	0	0	0	0
C/C(Cn1cnc([N+](=O)[O-])n1)=N\NC(=O)c1ccncc1	0	0	0	0	0	0
O=C(CSc1ccc2nnc(-c3ccccn3)n2n1)Nc1nccs1	0	55	0	0	0	0
NC1=NC2(CCCCC2)N=C(Nc2ccc(F)cc2F)N1	0	0	0	0	0	0
CC1=C(C(=O)OCCc2ccccc2)C(c2ccsc2)NC(=O)N1C (stereo not drawn)	0	0	4.5	0	0	0
CC(=O)c1c(C)[nH]c(C(=O)CSc2nnc(C)s2)c1C	0	68	0	0	0	0
CC(=Nc1cccc(O)c1)c1sc2ccccc2c1O	1.5	0	0	0	0	0
O=C(CN1C(=O)c2ccccc2S1(=O)=O)NC1CCCCCC1	0	0	6.2	0	0	12.5
CCNC(=S)N/N=C/c1ccc(-c2ccccc2)o1	0	0	0	0	0	0
CCOc1ccc2nc(N/C(N)=N/C(=S)Nc3ccc(OC)cc3)nc(C)c2c1	0	64	0	0	0	0
COC(=O)[C@]12C[C@H](CC(=O)NCc3cccc4ccccc34)C(=O)N(Cc3ccc(Cl)cc3Cl)C1=C[C@H](COCc1ccccc1)O[C@@H]2C	0	-	-	0	0	0
O=C(Nc1nc2c(F)cc(F)cc2s1)C1CCN(C(=O)c2ccc(F)cc2)CC1	0	0	0	0	4.0	0
O=C(Nc1nc2c(F)cc(F)cc2s1)C1CC(=O)N(Cc2ccco2)C1 (stereo not drawn)	0	60	0	0	0	0
COc1cc(OC)cc(C(=O)NC(C(=O)NCCc2ccccn2)C(C)C)c1 (stereo not drawn)	0	0	0	0	0	0
CC1CCCCN1C(=O)COC(=O)c1ccc(N2CCCC2=O)cc1 (stereo not drawn)	0	0	0	0	0	0
SMILES	ssDAF-12 act	AHR activator	DAX1 inh-1	hcDAF-12 act	DAX1 inh-2	hgDAF12 agonist
COc1cc(CCN(C(=O)c2cc3ccccc3[nH]2)C(C)c2nc3ccccc3[nH]2)cc(OC)c1 (stereo not drawn)	0	-	-	0	0	0
Cc1cc(C)cc(NS(=O)(=O)c2ccc3[nH]c(=O)ccc3c2)c1	0	-	0	0	0	0
Cc1cc(C)cc(NC(=O)Nc2cccc(S(N)(=O)=O)c2)c1	0	58	-	0	0	0
O=c1[nH]c(/C(Cl)=C/c2c(F)cccc2Cl)nc2cc(Cl)ccc12	0	57.9	0	0	0	0
Cn1cc(/C=N/NC(=O)c2ccccc2O)c2ccccc21	0	0	0	0	0	0
COc1ccc(/C=N/NC(=O)c2ccc(COc3ccccc3Cl)o2)cc1	0	62	0	0	0	0
O=C(O)CC1COc2ccccc2N1C(=O)c1ccccc1Cl (stereo not drawn)	1.5	0	0	0	0	0
CSCc1nc2sc(C(=O)Nc3nc(C)cs3)c(C)c2c(=O)[nH]1	0	0	0	0	0	12
CCCCCCCNC(=O)C1(CC2CC(c3ccc(Cl)cc3)=NO2)CCN(C(=O)CCCCCBr)CC1 (stereo not drawn)	0	0	0	0	0	0
N#Cc1ccc(CSc2ccc(S(=O)(=O)N3CCCC3)cn2)cc1	0	0	0	0	0	0
CCOC(=O)N1CCN(c2c(NCCN3CCCCC3CC)c(=O)c2=O)CC1 (stereo not drawn)	0	0	0	0	4.2	0
CC(=O)Nc1nc(-c2cccs2)cs1	0	0	0	0	0	0
CCN(C(=O)C(C)OC(=O)CCCNC(=O)c1ccc(Cl)cc1)c1ccccc1 (stereo not drawn)	0	0	0	0	0	0
COC(=O)[C@]12C[C@H](CC(=O)NCc3ccc(C)o3)C(=O)N(CCC3=CCCCC3)C1=C[C@H](COCc1ccccc1)O[C@@H]2C	0	-	-	0	0	0
Cc1nc(N)sc1-c1csc(Nc2cccc(O)c2)n1	0	71	0	0	0	0
Cc1ccc(CN(C)C[C@H]2OCc3cnnn3CCCC(=O)N([C@H](C)CO)C[C@@H]2C)cc1	0	-	-	0	0	0
O=C(N/N=C/c1c(Cl)cccc1Cl)c1ccccc1F	0	60	0	0	0	0
COc1cc(/C=N/N=C(\N)c2nonc2N)cc(OC)c1O	0	0	4.2	0	0	13
O=C(CCc1nnc(Cc2cccc(C(F)(F)F)c2)o1)NCC(F)(F)F	0	0	0	0	0	0
Cc1ccc(OCCC(=O)NNC(=O)c2cc(C)oc2C)cc1	0	0	4.4	0	0	0
c1ccc(-n2ncc3c(N4CCN(CCOc5cccc6ccccc56)CC4)ncnc32)cc1	0	49	0	0	0	0
COc1ccccc1NC(=O)c1cnc2n(c1=O)CCS2	0	66.6	0	0	0	0
Cc1ccccc1-c1cc2nc(-c3ccc([N+](=O)[O-])cc3)cc(=O)n2[nH]1	0	0	0	0	0	0
O=C(Nc1cc2c3c(c1)CC(=O)N3CCC2)c1ccc(F)cc1	0	47	0	0	0	0
N#CCCn1c2ccccc2c2nc3ccccc3nc21	0	70.5	0	0	0	0
SMILES	ssDAF-12 act	AHR activator	DAX1 inh-1	hcDAF-12 act	DAX1 inh-2	hgDAF12 agonist
Nc1nc(N)c(N=O)c(OCC2CCCCC2)n1	0	0	0	0	0	12
O=C(NC(=S)Nc1ccccc1O)c1ccc(-c2ccc(Cl)cc2)o1	0	67.0	0	0	0	0
O=C(COC(=O)c1ccccc1Br)Nc1ccc(F)cc1	0	0	0	0	0	0
Cc1cc(C(=O)OCC(=O)NCCc2ccccc2)c(C)o1	0	0	5.1	0	0	0
O=C(C1CCC(CNc2c(N3CCCCC3)c(=O)c2=O)CC1)N1CCCC1 (stereo not drawn)	0	0	5.5	0	0	0
Cc1ccc(NC(=S)/N=C(\N)Nc2nc(C)c3ccccc3n2)cc1C	0	48	0	0	0	0
COc1ccc(-c2nc3c4ccccc4ccn3c2CN2CCOCC2)cc1OC	0	58	0	0	0	0
Cc1nc(SCC(=O)N(C)C2CCS(=O)(=O)C2)c(C#N)c(C)c1C (stereo not drawn)	0	0	0	0	0	0
